What all share (assay type): functional
Experiment [1] concerns Plasmodium falciparum. Nature of the experiment: GSK_TCMDC: Inhibition of Plasmodium falciparum 3D7 in whole red blood cells, using parasite LDH activity as an index of growth. Test compounds present at 2uM.
Experiment [2] deals with Plasmodium falciparum. In words: GSK_TCMDC: Inhibition of Plasmodium falciparum Dd2 in whole red blood cells, using parasite LDH activity as an index of growth. Test compounds present at 2uM.
For a further experiment, the system named is HepG2. In words: GSK_TCMDC: Percent inhibition of human HepG2 cell line. Test compounds present at 10uM.

For the molecule `COc1ccc(Nc2c3ccc(Cl)cc3nc3ccc(OC)cc23)cc1.Cl`, the Inhibition with Plasmodium falciparum [1] came to 94%; with Plasmodium falciparum [2], 99%; in the experiment on HepG2 it was 14%.
For `CCCCCCCN1CCC(CCNc2ccnc3ccc(OC)cc23)CC1`, in that order: 84%, 86% and 5%.
For `CCN(CC)CCN(Cc1ccc(-c2ccc(C(F)(F)F)cc2)cc1)C(=O)Cn1c(CCc2cccc(F)c2F)nc(=O)c2ccc(C(F)(F)F)cc21.O=C(O)C(O)C(O)C(=O)O`, in that order: 99%, 55% and 19%.
For the molecule `COc1ccc(C(=O)NCCCCN2CCC(c3ccc4c(c3OC)CCCC4)CC2)cc1-c1ccc(C(F)(F)F)cc1`, the Inhibition stood at 100% in the experiment with Plasmodium falciparum [1], 56% with Plasmodium falciparum [2] and 67% with HepG2.
For `O=C(NCCCN1CCC(NC(=O)c2ccc(-c3cccnc3)cc2)CC1)c1ccc(Cl)c(Cl)c1.O=C(O)C(F)(F)F`, in that order: 94%, 23% and 17%.
For `CCNC(=O)Nc1ccc(-c2ccc(-c3nc4cccc(C)c4[nH]3)s2)cc1`, in that order: 96%, 13% and 18%.
`COc1cc(C)nc2ccc(NC(=O)Nc3cccc4ccccc34)cc12`: the Inhibition in the experiment on Plasmodium falciparum [1] was determined as 91%; with Plasmodium falciparum [2], 48%; in the experiment on HepG2 it was 27%.
For `Nc1c2ccccc2nc2cc(C(F)(F)F)ccc12`, in that order: 100%, 49% and 8%.
For `Cc1ccc2[nH]c(-c3cc(-c4ccc(OCc5ccccc5)cc4)cnc3N)nc2c1.O=C(O)C(F)(F)F`, in that order: 91%, 87% and 33%.
For `Cc1c(F)cc(C(=O)NC2CC2)cc1-c1ccc2c(cnn2S(=O)(=O)c2cccs2)c1`, in that order: 92%, 68% and 32%.
Consider `CO/C(=C\C=C\c1cc2cc(Cl)c(Cl)cc2[nH]1)C(=O)NC1CCN(CCOc2ccccc2)CC1`, for which the Inhibition in the experiment on Plasmodium falciparum [1] was found to be 100%; in the experiment on Plasmodium falciparum [2] it was 94%; in the experiment on HepG2, 35%.
For `CC(C)NCc1cccc(-c2ccc(NC(=O)c3ccc(F)cc3)cc2)c1.O=C(O)C(F)(F)F`, the Inhibition in the experiment with Plasmodium falciparum [1] worked out at 92%; with Plasmodium falciparum [2] it was 3%; in the experiment on HepG2, 7%.
For `CCCN(CCC)S(=O)(=O)c1ccc(C(=O)N2CCC(C(=O)OCC)CC2)cc1`, in that order: 98%, 41% and 26%.
For `Cc1cc2ccccc2n1CC(=O)N1CC(C(=O)N2CCCCC2)Oc2ccccc21` (stereo not drawn), in that order: 99%, 77% and 0%.
With `CCCC(C)c1ccc(N2C(N)=NC(N)=NC2(C)C)cc1.Cl` (stereo not drawn), the Inhibition in the experiment on Plasmodium falciparum [1] was 90%; in the experiment with Plasmodium falciparum [2], 7%; in the experiment with HepG2, 51%.
For `FC(F)(F)c1cc(C(F)(F)F)c2cc(CNCCCNc3nc4ccccc4[nH]3)[nH]c2c1`, in that order: 100%, 99% and 99%.
As for `Cc1ccc(Nc2nccc(NCC(O)c3cccc(F)c3)n2)cc1` (stereo not drawn), the Inhibition in the experiment with Plasmodium falciparum [1] was 95%; in the experiment on Plasmodium falciparum [2], 26%; with HepG2 it was 24%.
For `Cc1ccc2sc(N(CCCn3ccnc3)C(=O)c3ccco3)nc2c1C.Cl`, in that order: 93%, 98% and 9%.
For `Cc1ccc(CN2CCCN(Cc3cccc(NC(=O)c4cc5ccccc5s4)c3)CC2)cc1C.O=C(O)C(F)(F)F`, in that order: 92%, 33% and 44%.
For `COc1ccc(Nc2nccc(-c3ccc4ccnc(NCCCCN)c4c3)n2)cc1`, in that order: 95%, 47% and 15%.
With `Clc1cc(Nc2ncnc3sc(C#Cc4ncc[nH]4)cc23)ccc1OCc1ccccn1`, the Inhibition in the experiment on Plasmodium falciparum [1] is given as 100%; in the experiment with Plasmodium falciparum [2], 6%; in the experiment on HepG2, 10%.
On to `O=C(N[C@@H](CC1CCCCC1)C(=O)NC1CCCCCC1)c1ccc(O)c(-c2ccc(Cl)c(Cl)c2)c1`, for which the Inhibition is 99% in the experiment on Plasmodium falciparum [1], 100% in the experiment on Plasmodium falciparum [2] and 0% with HepG2.
In the case of `Cc1cccc2nc(-c3ccc(-c4cccc(NC(=O)c5cnccc5C(F)(F)F)c4)cc3)[nH]c12`, the Inhibition with Plasmodium falciparum [1] was determined as 84%; in the experiment with Plasmodium falciparum [2], 13%; with HepG2, 25%.
For `O=C(Nc1cccc(-c2cccc(CN3CCCC3)c2)c1)c1ccc(Cl)cc1.O=C(O)C(F)(F)F`, in that order: 93%, 32% and 50%.
In the case of `Cc1cc(N[C@@H](Cc2ccccc2)C(=O)Nc2ccccc2)nc(Nc2ccccc2)n1.O=C(O)C(F)(F)F`, the Inhibition in the experiment on Plasmodium falciparum [1] turned out to be 100%; in the experiment with Plasmodium falciparum [2] it was 69%; in the experiment with HepG2, 8%.
With `Cc1cc(-c2cccc(CNCCc3ccc(Cl)cc3)c2)cnc1N.Cl`, the Inhibition with Plasmodium falciparum [1] is on record as 90%; in the experiment with Plasmodium falciparum [2], 3%; with HepG2, 19%.
Take `CC(C)CNCc1cccc(-c2ccccc2CNC2CCN(Cc3ccccc3)CC2)c1.O=C(O)C(F)(F)F`: the results for the Inhibition with Plasmodium falciparum [1], with Plasmodium falciparum [2] and in the experiment on HepG2 were 100%, 39% and 25%, respectively.
For `Cc1nc(N)nc(N)c1CCCOc1ccccc1Br`, in that order: 97%, 5% and 53%.
For `CN1CCN(c2ccnc3ccc(NC(=O)Cc4ccc(OCc5ccccc5)cc4)cc23)CC1`, in that order: 100%, 89% and 6%.
`CC(=O)c1cc(N2CCOCC2)ccc1N`: the Inhibition with Plasmodium falciparum [1] came to 91%; with Plasmodium falciparum [2] it was 43%; with HepG2, 7%.
With `N#Cc1ccc(C(=O)Nc2cccc(-c3ccc(CN4CCCC4)cc3)c2)cc1.O=C(O)C(F)(F)F`, the results for the Inhibition in the experiment with Plasmodium falciparum [1], with Plasmodium falciparum [2] and in the experiment with HepG2 were 99%, 0% and 13%, respectively.
As to `O=C(c1cc(-c2cccs2)n[nH]1)N1CCN(S(=O)(=O)c2ccc(Cl)cc2)CC1`, the Inhibition in the experiment on Plasmodium falciparum [1] is 96%; in the experiment on Plasmodium falciparum [2] it was 95%; with HepG2, 0%.
As to `O=C(O)C(F)(F)F.Oc1ccc(CCCNc2nc(NCc3ccccc3-c3ccccc3)nc(NC3CCNCC3)n2)cc1`, the Inhibition stood at 97% in the experiment on Plasmodium falciparum [1], 2% in the experiment on Plasmodium falciparum [2] and 0% with HepG2.
For `CCOC(=O)c1ccc(NC(=O)N[C@@H](Cc2ccccc2)C(=O)NC2CCN(Cc3ccc(O)cc3)C2)cc1` (stereo partly drawn), in that order: 95%, 2% and 7%.
For `CCOC(=O)NC1=NC(=N)N(OCCCOc2cc(Cl)c(Cl)cc2Cl)C(C)(C)N1`, in that order: 97%, 94% and 63%.
For `O=C(O)C(F)(F)F.c1cc(-c2ccc(CNCCc3ccncc3)cc2)cc(-c2nc3ccccc3[nH]2)c1`, in that order: 100%, 99% and 41%.
Consider `CN1CCCc2ccc(NC(=O)c3cnc(-c4ccccc4)cn3)cc21`, for which the results for the Inhibition in the experiment on Plasmodium falciparum [1], in the experiment with Plasmodium falciparum [2] and in the experiment on HepG2 were 87%, 82% and 24%, respectively.
For `CN(C)c1cc(NC(=O)Nc2ccc(SC(F)(F)F)cc2)c2ccccc2n1`, in that order: 100%, 100% and 22%.
For `Cc1ccc(Nc2nc(C)cc(NCc3ccc(-n4ccnc4)cc3)n2)cc1`, in that order: 100%, 100% and 33%.
With `Cc1cccc2nc(-c3ccc(-c4ccc(CN5CCN(C6CCN(C)CC6)CC5)cc4)s3)[nH]c12.O=C(O)C(F)(F)F`, the Inhibition in the experiment with Plasmodium falciparum [1] was determined as 100%; in the experiment on Plasmodium falciparum [2], 100%; with HepG2, 97%.
For the molecule `CCCCN(CCCC)CCNC(=O)c1cccc(NC(=O)N2CCc3cc(SC)c(C(F)(F)F)cc32)c1`, the values for the Inhibition with Plasmodium falciparum [1], in the experiment on Plasmodium falciparum [2] and in the experiment on HepG2 were 96%, 32% and 15%, respectively.
Regarding `O=C(/C=C/c1ccc(Cl)c(Cl)c1)NCCCCCN1CCC(NC(=O)Nc2ccc3c(c2)OCO3)CC1`, the results for the Inhibition in the experiment with Plasmodium falciparum [1], in the experiment with Plasmodium falciparum [2] and in the experiment on HepG2 were 100%, 5% and 12%, respectively.
For `N#CC(NC(=O)C=Cc1ccccc1)c1ccccc1` (stereo not drawn), in that order: 95%, 3% and 3%.
`COCCN1CCC(N(Cc2ccc(-c3ccc(OC(F)(F)F)cc3)cc2)C(=O)Cn2c(CCc3cccc(F)c3F)cc(=O)c3ccccc32)CC1.O=C(O)C(O)C(O)C(=O)O`: the Inhibition is given as 96% in the experiment with Plasmodium falciparum [1], 92% in the experiment with Plasmodium falciparum [2] and 100% in the experiment with HepG2.
For `COc1ccc(Cc2cnc3nc(N)nc(N)c3c2C)cc1.Cl`, in that order: 90%, 96% and 65%.
For `O=C(/C=C/c1ccc(Cl)c(Cl)c1)NCCCCCN1CCC(c2c[nH]c3ccccc23)CC1`, in that order: 99%, 7% and 33%.
For `CCCCCCNCc1c(O)ccc2c(CNCCCCCC)c(O)ccc12.Cl`, in that order: 100%, 100% and 22%.
With `COc1ccc(NC(=O)/C=C/c2ccccc2Cl)cc1OCCN1CCC(NCc2ccccc2)CC1`, the Inhibition in the experiment on Plasmodium falciparum [1] is listed as 100%; with Plasmodium falciparum [2], 100%; in the experiment on HepG2, 28%.
As for `O=C(Nc1ccc(-c2cccc(-c3nc4cc(C(F)(F)F)ccc4[nH]3)c2)cc1)Nc1ccc(Cl)c(Cl)c1`, the Inhibition in the experiment with Plasmodium falciparum [1] came to 98%; with Plasmodium falciparum [2] it was 23%; with HepG2, 42%.
For `CC(C)c1ccc(CN2CCCCC(NC(=O)c3cc(-c4cccc(F)c4)cs3)C2)cc1.O=C(O)C(F)(F)F` (stereo not drawn), in that order: 94%, 13% and 6%.
For `CC(C)NCc1cccc(-c2ccc(-c3nc4ccccc4[nH]3)cc2)c1.O=C(O)C(F)(F)F`, in that order: 100%, 66% and 4%.
As for `COc1cc(N)c(Cl)cc1C(=O)NC1CCC(NCC2CCCCC2)CC1.Cl` (stereo not drawn), the Inhibition stood at 90% in the experiment on Plasmodium falciparum [1], 85% in the experiment with Plasmodium falciparum [2] and 18% in the experiment with HepG2.
For `CCN(CC)CCNC(=O)c1ccc(N/C=C2\C(=O)Nc3ccc(S(=O)(=O)Cc4c(Cl)cccc4Cl)cc32)cc1`, in that order: 100%, 56% and 25%.
Regarding `CC1(CCCCN2CCC(c3c[nH]c4cnccc34)CC2)C(=O)Nc2cccc(Cl)c21` (stereo not drawn), the Inhibition in the experiment on Plasmodium falciparum [1] was found to be 100%; with Plasmodium falciparum [2], 0%; in the experiment on HepG2, 26%.
For `Cl.c1ccc2c(Nc3ccc(Cc4ccc(Nc5c6ccccc6nc6ccccc56)cc4)cc3)c3ccccc3nc2c1`, in that order: 100%, 100% and 93%.
For the molecule `O=C(/C=C/c1ccc(Cl)c(Cl)c1)NCCCCCN1CCCN(C(=O)Nc2cc(F)cc(F)c2)CC1`, the Inhibition in the experiment on Plasmodium falciparum [1] is 94%; with Plasmodium falciparum [2], 1%; with HepG2, 4%.
For `CN(CCCCNC(=O)/C=C/c1ccccc1)C1CC2(CCN(C(=O)OC(C)(C)C)CC2)c2ccccc21` (stereo not drawn), in that order: 87%, 51% and 11%.
For `NC1CCN(Cc2cccc(-c3ccc(-c4nc5ccccc5[nH]4)s3)c2)C1.O=C(O)C(F)(F)F` (stereo not drawn), in that order: 100%, 62% and 36%.
Regarding `O=C(N[C@@H](Cc1ccccc1)[C@H](O)CNC1CCCCC1)c1cc(C2CCCC2)cc(N2CCCC2=O)c1`, the results for the Inhibition in the experiment with Plasmodium falciparum [1], with Plasmodium falciparum [2] and in the experiment on HepG2 were 100%, 98% and 17%, respectively.
With `CCCCC1(NC(=O)[C@@H](Nc2ccc(C#N)c3ccccc23)C2CCCCC2)CCCCC1.O=C(O)C(F)(F)F`, the Inhibition in the experiment with Plasmodium falciparum [1] amounted to 91%; in the experiment with Plasmodium falciparum [2], 84%; with HepG2 it was 8%.
For `Cc1cccc2nc(-c3cccc(-c4cccc(NC(=O)Nc5ccc(F)c(F)c5F)c4)c3)[nH]c12`, in that order: 100%, 99% and 32%.

Usually Inhibition stands for the percentage by which the read-out fell short of the control. Lower therefore signals a response near the control.
